PubChem BioAssay
Active and inactive are the calls of the source. Unless noted, how the calls were made is not given here.

Key:
[1] = HepG2 liver cancer cell viability effects, profiling panel, resazurin fluorescence, 24 h, PK04 Diversity Set (AID 1172); conditions: higher = more signal
[2] = basal S. cerevisiae growth modulation, no modifier, primary screen, OD600, strain BY4716, 24 h, basal condition (AID 1173); conditions: OD600, 24 h, higher = more signal, called active from +8 up or from −8 down
[3] = MM1S myeloma cell viability, profiling panel, resazurin fluorescence, basal, 24 h, PK04 Diversity Set (AID 1174); conditions: higher = more signal, called active from +8 up or from −8 down;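 further: MM1S multiple myeloma cell line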
[4] = molecular target: Dihydroorotate dehydrogenase (quinone), mitochondrial (Plasmodium falciparum (isolate 3D7)) (UniProt Q08210); assay: PfDHODH enzyme inhibitors, primary screen, biochemical, C-terminal His tag, absorbance 600 nm (AID 1175); conditions: DCIP absorbance 600 nm, higher = more signal, called active from +8 up or from −8 down;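 further: recombinant parasite enzyme with a five histidine tag at its C terminus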
[5] = P. aeruginosa biofilm formation inhibitors, primary screen, strain PAO1, LB-PBS medium, absorbance 600 nm (AID 1176); conditions: P. aeruginosa PAO1 growth/biofilm, A600, 12 h; higher = more signal
[6] = S. cerevisiae RM11-1a growth modifiers, primary screen, strain RM11-1a, OD600, basal, 24 h (AID 1177); conditions: OD600, 24 h, higher = more signal, called active from +8 up or from −8 down;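 further: cultures grown under basal conditions with no added stressor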
[7] = E. coli acrAB mutant growth effects, primary screen, E. coli filamentation inducers, strain DRC39, OD650, 24 h (AID 1178); conditions: higher = more signal, called active from +8 up or from −8 down;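 further: growth measured as culture turbidity by optical density at 650 nm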
[8] = E. coli acrAB mutant growth effects, primary screen, E. coli filamentation inducers, strain DRC39, OD650, 48 h (AID 1179);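 further: screen aims at cell division blockers that make cells filament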; conditions: E. coli DRC39 delta-acrAB growth, higher = more signal, called active from +8 up or from −8 down
[9] = RPMI8226 myeloma cell viability, profiling panel, resazurin fluorescence, basal, 24 h, PK04 Diversity Set (AID 1180); conditions: higher = more signal;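 further: RPMI8826 multiple myeloma cell line at 5000 cells per well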
[10] = molecular target: E3 ubiquitin-protein ligase XIAP (Homo sapiens) (UniProt P98170); assay: XIAP binders, primary screen, biophysical, small-molecule microarray, fluorescence 635 nm (AID 1181); conditions: small-molecule microarray binding, higher = more signal;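 further: score merges 667 nm emission and signal to noise over triplicate slides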
[11] = system: XIP peptide (Xip251-270) binding; assay: small-molecule binders of XIP peptide, primary screen, biochemical, small-molecule microarray, fluorescence 635/667 nm, 0.1 µg/mL protein (AID 1182); conditions: fluorescent protein binding, 635 nm, higher = more signal, called active from +8 up or from −8 down
XIP peptide (Xip251-270) = assay: small-molecule binders of XIP peptide, primary screen, biochemical, small-molecule microarray, fluorescence 635/667 nm, 0.5 µg/mL protein (AID 1183); conditions: small-molecule microarray binding, fluorescence 635 nm; higher = more signal
[12] = Plasmodium falciparum growth inhibition, primary screen, strain 3D7, DAPI fluorescence, 100 nL (AID 1184);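 further: parasites grown inside human red blood cells in medium with human serum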; conditions: P. falciparum 3D7 growth, 3 d, higher = more signal
[13] = molecular target: Homeobox protein Hox-A13 (Mus musculus) (UniProt Q62424); assay: inhibitors of HoxA13-DNA binding, primary screen, biochemical, fluorescence polarization, labeled oligonucleotide (AID 1185); conditions: 15 min, higher = more signal, called active from +8 up or from −8 down
[14] = inhibitors of hydroxyurea-induced Chk1 phosphorylation, primary screen, imaging, HeLa, phospho-Chk1 antibody, percent positive cells (AID 1186); conditions: hydroxyurea-induced phospho-Chk1 immunofluorescence imaging, higher = more signal
[15] = inhibitors of hydroxyurea-induced Chk1 phosphorylation, primary screen, imaging, HeLa, phospho-Chk1 nuclear intensity (AID 1187); conditions: hydroxyurea-induced phospho-Chk1 immunofluorescence imaging, higher = more signal

Chain of Homeobox protein Hox-A13 (Mus musculus) (Q62424 whole entry, looked up): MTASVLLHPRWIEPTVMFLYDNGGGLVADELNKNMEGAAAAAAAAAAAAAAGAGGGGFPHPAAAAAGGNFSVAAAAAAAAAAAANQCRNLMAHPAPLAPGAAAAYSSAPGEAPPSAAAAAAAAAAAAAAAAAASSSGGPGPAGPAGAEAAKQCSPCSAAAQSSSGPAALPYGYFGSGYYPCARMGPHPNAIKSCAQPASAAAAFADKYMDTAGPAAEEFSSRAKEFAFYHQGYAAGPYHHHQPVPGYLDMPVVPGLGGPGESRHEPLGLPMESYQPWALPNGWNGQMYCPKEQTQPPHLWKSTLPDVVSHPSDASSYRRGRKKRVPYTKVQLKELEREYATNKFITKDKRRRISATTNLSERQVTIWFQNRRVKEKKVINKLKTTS
Chain of Dihydroorotate dehydrogenase (quinone), mitochondrial (Plasmodium falciparum (isolate 3D7)) (Q08210 whole entry, looked up): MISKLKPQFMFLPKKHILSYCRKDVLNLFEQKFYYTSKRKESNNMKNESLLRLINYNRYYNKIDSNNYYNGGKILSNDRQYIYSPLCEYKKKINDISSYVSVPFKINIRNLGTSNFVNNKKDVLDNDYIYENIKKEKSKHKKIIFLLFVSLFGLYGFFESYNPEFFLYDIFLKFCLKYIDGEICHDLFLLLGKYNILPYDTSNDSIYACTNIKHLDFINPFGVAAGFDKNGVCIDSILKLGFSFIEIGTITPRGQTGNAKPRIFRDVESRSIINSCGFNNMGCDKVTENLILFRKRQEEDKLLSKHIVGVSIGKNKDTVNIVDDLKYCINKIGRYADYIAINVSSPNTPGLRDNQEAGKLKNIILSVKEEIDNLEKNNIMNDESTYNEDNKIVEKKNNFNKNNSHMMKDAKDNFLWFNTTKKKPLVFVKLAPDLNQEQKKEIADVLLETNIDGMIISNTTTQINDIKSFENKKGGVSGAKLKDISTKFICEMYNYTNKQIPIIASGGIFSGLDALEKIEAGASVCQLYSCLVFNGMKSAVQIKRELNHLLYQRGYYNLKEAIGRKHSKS
Chain of E3 ubiquitin-protein ligase XIAP (Homo sapiens) (P98170 whole entry, looked up): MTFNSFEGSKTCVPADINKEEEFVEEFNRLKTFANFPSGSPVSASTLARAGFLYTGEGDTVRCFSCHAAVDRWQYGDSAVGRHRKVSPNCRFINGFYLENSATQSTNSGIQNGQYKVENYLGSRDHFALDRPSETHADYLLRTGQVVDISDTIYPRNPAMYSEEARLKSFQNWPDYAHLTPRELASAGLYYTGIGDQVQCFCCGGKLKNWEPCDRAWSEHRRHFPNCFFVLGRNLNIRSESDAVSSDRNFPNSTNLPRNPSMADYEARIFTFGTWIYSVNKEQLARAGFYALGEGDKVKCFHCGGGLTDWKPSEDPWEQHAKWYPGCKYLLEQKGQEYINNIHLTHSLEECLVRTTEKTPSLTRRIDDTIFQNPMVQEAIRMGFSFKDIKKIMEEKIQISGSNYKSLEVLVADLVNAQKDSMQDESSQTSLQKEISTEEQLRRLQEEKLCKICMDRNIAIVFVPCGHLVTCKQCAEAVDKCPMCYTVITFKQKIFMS

Compound	z-score [1]	z-score [2]	z-score [3]	composite z-score [4]	z-score [5]	z-score [6]	z-score [7]	z-score [8]	z-score [9]	composite z-score [10]	composite z-score [11]	composite z-score (XIP peptide (Xip251-270))	z-score [12]	z-score [13]	z-score [14]	z-score [15]
COc1cc(CO)cc(I)c1O[C@H]1C=C(C(=O)NCCO)C[C@@H](N(CCc2cccc(F)c2)C(=O)CCC2CCCC2)[C@@H]1O	-1.69	-9.37 (active)	-3.26 (inactive)	-0.459 (inactive)	1.99 (inactive)	1.99 (inactive)	-0.0338 (inactive)	-0.177 (inactive)	-4.07	0.29	0.131 (inactive)	0.65	-2.18	-6.89 (inactive)	0.624 (inactive)	0.824 (inactive)
C=C(/C(=C/C[C@@H](OC(=O)c1ccncc1)c1ccc(CO)o1)c1cc(C(=O)OC)ccc1OC)C(C)C	-0.512	-0.128 (inactive)	-0.51 (inactive)	-1.49 (inactive)	0.519 (inactive)	-0.0289 (inactive)	0.885 (inactive)	0.64 (inactive)	-0.533	-0.187	0.18 (inactive)	0.813	-1.01	-4.08 (inactive)	-0.471 (inactive)	0.811 (inactive)
O=C1C[C@@](C(=O)O)(c2ccc([N+](=O)[O-])cc2)[C@@H](c2ccc(CO)cc2I)N1C1CCCCC1	0.0536	-5.06 (inactive)	-1.62 (inactive)	-1.68 (inactive)	1.16 (inactive)	-1.01 (inactive)	1.39 (inactive)	0.466 (inactive)	-1.57	-0.289	-0.183 (inactive)	0.553	-2.01	-6.2 (inactive)	-0.195 (inactive)	0.201 (inactive)
C=C(C(=O)CC[C@@H](OC(=O)c1cccnc1)c1ccc(OCCO)cc1)C(C)C	-0.706	-18.4 (active)	-0.446 (inactive)	-3.83 (inactive)	0.907 (inactive)	-22.2 (active)	-0.706 (inactive)	-0.694 (inactive)	-1.56	-0.184	1.15 (inactive)	0.611	-0.496	-3.94 (inactive)	1.38 (inactive)	1.36 (inactive)
[N-]=[N+]=NCc1ccccc1C[C@]1(C(=O)N2CCOCC2)N=C(c2ccc(OCCCO)cc2)O[C@H]1c1ccccc1	-0.552	-0.34 (inactive)	-2.29 (inactive)	1.44 (inactive)	-0.537 (inactive)	0.328 (inactive)	0.685 (inactive)	0.694 (inactive)	-4.46	-0.0884	0.855 (inactive)	0.21	-2.38	-6.01 (inactive)	-0.638 (inactive)	-0.71 (inactive)
C=CCOC(=O)[C@H]1[C@@H]2C(=O)O[C@@H](c3ccccc3)[C@@H](c3ccccc3)N2[C@@H](c2ccc(OCCOC(=O)[C@H]3C[C@H]4C(=O)N[C@@H](CCCC[N+](C)(C)C)C(=O)N4[C@H]3c3ccc(O)cc3)cc2)[C@]12C(=O)Nc1ccccc12	0.767	-2.24 (inactive)	1.31 (inactive)	-2.24 (inactive)	-0.723 (inactive)	0.0539 (inactive)	0.402 (inactive)	0.0612 (inactive)	1.21	0.0325	-0.436 (inactive)	0.487	1.04	6.97 (inactive)	-0.179 (inactive)	-0.219 (inactive)
[N-]=[N+]=NCc1ccccc1[C@@H]1OC(c2ccc(OCCCO)cc2)=N[C@]1(Cc1ccccc1)C(=O)O	1.18	-3.03 (inactive)	0.615 (inactive)	-0.101 (inactive)	0.466 (inactive)	0.703 (inactive)	0.305 (inactive)	-0.108 (inactive)	0.469	-0.0731	0.078 (inactive)	0.859	0.615	-4.89 (inactive)	0.412 (inactive)	0.595 (inactive)
COC(=O)c1nc2oc1CC[C@@H](CO)NC(=O)N(C)Cc1cn(nn1)C[C@H](Cc1ccccc1)NC2=O	0.395	-7.59 (inactive)	0.456 (inactive)	-0.773 (inactive)	0.113 (inactive)	0.219 (inactive)	0.0613 (inactive)	0.72 (inactive)	0.407	-0.117	0.827 (inactive)	0.969	1.24	-1.31 (inactive)	-0.0288 (inactive)	-0.455 (inactive)
Cn1c2c(c3ccccc31)C(=O)C1NC2C=CC1(C)C(=O)OCc1ccccc1 (centres undefined)	0.0885	0.272 (inactive)	-1.35 (inactive)	-0.296 (inactive)	-0.253 (inactive)	-0.128 (inactive)	-1.33 (inactive)	-1.06 (inactive)	-1.2	0.0546	-0.605 (inactive)	-0.416	-0.502	-3.9 (inactive)	-0.3 (inactive)	-0.512 (inactive)
